Experimental data published in article PMC7862700, “An all-to-all approach to the identification of sequence-specific readers for epigenetic DNA modifications on cytosine”.

How the values were obtained:
Test in all cases: DAPPL (digital affinity profiling via proximity ligation, sequencing); 10 mM Tris-HCl pH 7.5, 50 mM NaCl, 1 mM DTT, 4% glycerol, room temperature, 30 min; GST-TFs on glutathione beads, 16-mer random dsDNA library, 0.1% formaldehyde crosslink after washing; high values mean tight binding
[1] = molecular target: T1, FEV (Homo sapiens, UniProt Q99581 1-238); conditions: protein: recombinant; tags: N-terminal GST; dsDNA, one strand shown
T1 sequence: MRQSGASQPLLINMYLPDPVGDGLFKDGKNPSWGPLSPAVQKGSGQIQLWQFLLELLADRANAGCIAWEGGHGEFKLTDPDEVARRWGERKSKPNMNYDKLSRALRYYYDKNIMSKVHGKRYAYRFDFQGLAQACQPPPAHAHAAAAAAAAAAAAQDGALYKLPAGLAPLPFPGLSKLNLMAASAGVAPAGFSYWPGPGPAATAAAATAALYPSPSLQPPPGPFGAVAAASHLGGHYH
How it was run: (§1)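 In yeast, human transcription factors were expressed with a GST fusion, then pulled down on glutathione beads and given DNA barcodes. Pooled with a tag-only sample, they were exposed to 200 nmole of a 16-mer random double-stranded DNA library (Tris/NaCl/DTT/glycerol buffer, room temperature, 30 min), washed, crosslinked with 0.1% formaldehyde, proximity-ligated using BsaI/T4 ligase for 1 h at 37 °C, PCR-amplified and read on an Illumina NextSeq500. Each hexamer's frequency of reads for a factor, divided by the matching frequency for the tag-only sample, gives the binding signal.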

[2] = molecular target: ETV5 (Homo sapiens, UniProt P41161 1-510); conditions: protein: recombinant; tags: N-terminal GST; dsDNA, one strand shown
Chain of ETV5 (P41161 whole entry): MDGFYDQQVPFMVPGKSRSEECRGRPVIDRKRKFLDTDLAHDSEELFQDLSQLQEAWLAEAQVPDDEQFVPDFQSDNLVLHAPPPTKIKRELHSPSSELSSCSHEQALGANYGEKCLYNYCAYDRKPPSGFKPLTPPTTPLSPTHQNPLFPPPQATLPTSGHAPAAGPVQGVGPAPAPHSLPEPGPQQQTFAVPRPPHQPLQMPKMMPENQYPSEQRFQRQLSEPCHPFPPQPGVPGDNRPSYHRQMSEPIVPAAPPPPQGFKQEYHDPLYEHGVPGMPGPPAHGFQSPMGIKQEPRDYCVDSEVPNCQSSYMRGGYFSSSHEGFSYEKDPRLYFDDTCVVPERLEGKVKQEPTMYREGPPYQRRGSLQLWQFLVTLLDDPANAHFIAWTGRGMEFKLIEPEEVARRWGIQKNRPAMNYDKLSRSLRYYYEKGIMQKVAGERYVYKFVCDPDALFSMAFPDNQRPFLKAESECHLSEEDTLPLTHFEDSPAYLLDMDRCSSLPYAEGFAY
How it was run: as §1

[3] = molecular target: HSF1 (Homo sapiens, UniProt Q00613 1-529); conditions: protein: recombinant; tags: N-terminal GST; chain copies: 3; dsDNA, one strand shown
Chain of HSF1 (Q00613 whole entry): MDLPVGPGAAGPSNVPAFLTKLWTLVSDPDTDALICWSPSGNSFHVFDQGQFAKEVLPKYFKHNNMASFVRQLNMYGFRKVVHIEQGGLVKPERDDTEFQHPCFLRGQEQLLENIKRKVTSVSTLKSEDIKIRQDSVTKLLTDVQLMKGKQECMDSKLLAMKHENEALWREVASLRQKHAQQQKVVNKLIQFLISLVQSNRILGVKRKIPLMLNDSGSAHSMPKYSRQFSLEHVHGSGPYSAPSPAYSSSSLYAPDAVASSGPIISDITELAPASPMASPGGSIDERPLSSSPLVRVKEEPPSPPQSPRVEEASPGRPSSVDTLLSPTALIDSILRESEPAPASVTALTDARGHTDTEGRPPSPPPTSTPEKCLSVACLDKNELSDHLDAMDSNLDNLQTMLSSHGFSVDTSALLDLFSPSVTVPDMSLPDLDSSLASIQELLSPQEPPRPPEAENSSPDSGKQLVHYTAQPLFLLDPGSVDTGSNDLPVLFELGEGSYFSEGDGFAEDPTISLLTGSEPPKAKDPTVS
How it was run: as §1

[4] = molecular target: T2, SPIC (Homo sapiens, UniProt Q8N5J4 1-248); conditions: protein: recombinant; tags: N-terminal GST; dsDNA, one strand shown
T2 sequence: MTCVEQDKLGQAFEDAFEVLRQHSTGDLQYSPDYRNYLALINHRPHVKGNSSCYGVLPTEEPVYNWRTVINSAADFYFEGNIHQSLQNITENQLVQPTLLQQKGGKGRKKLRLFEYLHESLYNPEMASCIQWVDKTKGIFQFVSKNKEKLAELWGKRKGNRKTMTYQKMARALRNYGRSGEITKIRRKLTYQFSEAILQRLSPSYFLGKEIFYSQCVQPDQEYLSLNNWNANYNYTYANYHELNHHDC
How it was run: as §1

[5] = molecular target: ELF4 (Homo sapiens, UniProt Q99607 1-663); conditions: protein: recombinant; tags: N-terminal GST; dsDNA, one strand shown
Chain of ELF4 (Q99607 whole entry): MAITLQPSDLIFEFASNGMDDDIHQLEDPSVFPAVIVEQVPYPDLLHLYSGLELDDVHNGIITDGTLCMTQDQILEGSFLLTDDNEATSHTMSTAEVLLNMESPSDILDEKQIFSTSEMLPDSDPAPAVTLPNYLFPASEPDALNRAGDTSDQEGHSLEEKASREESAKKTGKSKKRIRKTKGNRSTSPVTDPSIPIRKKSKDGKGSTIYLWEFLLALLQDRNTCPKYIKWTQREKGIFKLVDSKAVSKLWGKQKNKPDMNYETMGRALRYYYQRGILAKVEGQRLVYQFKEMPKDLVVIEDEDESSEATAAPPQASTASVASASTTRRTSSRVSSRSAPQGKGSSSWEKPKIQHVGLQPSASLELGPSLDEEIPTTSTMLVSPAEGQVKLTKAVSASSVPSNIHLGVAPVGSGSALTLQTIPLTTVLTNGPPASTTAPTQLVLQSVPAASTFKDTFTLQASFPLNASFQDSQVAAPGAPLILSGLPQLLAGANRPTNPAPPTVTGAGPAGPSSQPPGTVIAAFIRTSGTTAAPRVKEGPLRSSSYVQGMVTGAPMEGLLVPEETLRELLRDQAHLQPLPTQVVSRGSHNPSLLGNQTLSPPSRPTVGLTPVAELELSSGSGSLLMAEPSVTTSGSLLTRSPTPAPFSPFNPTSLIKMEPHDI
How it was run: as §1

[6] = molecular target: T3, ELK4 (Homo sapiens, UniProt P28324-2 1-405); conditions: protein: recombinant; tags: N-terminal GST; dsDNA, one strand shown
T3 sequence: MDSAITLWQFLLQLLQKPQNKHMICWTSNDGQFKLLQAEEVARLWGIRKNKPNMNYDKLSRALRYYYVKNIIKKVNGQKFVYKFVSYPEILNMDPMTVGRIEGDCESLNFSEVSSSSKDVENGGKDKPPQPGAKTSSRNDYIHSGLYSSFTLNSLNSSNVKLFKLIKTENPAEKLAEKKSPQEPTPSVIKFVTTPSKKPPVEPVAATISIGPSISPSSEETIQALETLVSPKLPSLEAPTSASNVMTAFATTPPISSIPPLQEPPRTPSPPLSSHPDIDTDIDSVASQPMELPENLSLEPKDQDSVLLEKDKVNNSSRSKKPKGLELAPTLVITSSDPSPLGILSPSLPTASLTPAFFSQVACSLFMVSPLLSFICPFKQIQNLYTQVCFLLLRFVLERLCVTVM
How it was run: as §1

[7] = molecular target: T4, ETV2 (Homo sapiens, UniProt O00321 1-342); conditions: protein: recombinant; tags: N-terminal GST; dsDNA, one strand shown
T4 sequence: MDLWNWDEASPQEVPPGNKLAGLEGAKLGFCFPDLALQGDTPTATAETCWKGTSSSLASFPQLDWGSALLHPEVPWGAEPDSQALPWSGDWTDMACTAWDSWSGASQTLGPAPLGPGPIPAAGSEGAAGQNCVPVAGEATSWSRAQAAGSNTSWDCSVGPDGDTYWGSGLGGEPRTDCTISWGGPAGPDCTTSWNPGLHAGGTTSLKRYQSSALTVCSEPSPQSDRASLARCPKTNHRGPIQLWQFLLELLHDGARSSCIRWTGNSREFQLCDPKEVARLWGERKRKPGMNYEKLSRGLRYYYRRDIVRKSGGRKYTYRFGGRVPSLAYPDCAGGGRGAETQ
How it was run: as §1

[8] = molecular target: T5, ELF3 (Homo sapiens, UniProt P78545 1-371); conditions: protein: recombinant; tags: N-terminal GST; dsDNA, one strand shown
T5 sequence: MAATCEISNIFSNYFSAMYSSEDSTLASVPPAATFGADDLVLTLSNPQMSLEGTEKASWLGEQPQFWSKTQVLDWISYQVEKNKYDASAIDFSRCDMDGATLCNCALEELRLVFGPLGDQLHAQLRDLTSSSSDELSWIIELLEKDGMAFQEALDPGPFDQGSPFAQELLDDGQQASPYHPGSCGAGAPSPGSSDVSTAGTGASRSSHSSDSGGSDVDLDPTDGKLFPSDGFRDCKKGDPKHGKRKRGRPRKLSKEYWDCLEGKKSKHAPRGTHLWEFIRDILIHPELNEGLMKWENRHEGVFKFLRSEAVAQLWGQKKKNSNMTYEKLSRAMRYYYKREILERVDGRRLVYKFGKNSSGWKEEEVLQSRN
How it was run: as §1

[9] = molecular target: ETV1 (Homo sapiens, UniProt P50549 1-477); conditions: protein: recombinant; tags: N-terminal GST; dsDNA, one strand shown
Chain of ETV1 (P50549 whole entry): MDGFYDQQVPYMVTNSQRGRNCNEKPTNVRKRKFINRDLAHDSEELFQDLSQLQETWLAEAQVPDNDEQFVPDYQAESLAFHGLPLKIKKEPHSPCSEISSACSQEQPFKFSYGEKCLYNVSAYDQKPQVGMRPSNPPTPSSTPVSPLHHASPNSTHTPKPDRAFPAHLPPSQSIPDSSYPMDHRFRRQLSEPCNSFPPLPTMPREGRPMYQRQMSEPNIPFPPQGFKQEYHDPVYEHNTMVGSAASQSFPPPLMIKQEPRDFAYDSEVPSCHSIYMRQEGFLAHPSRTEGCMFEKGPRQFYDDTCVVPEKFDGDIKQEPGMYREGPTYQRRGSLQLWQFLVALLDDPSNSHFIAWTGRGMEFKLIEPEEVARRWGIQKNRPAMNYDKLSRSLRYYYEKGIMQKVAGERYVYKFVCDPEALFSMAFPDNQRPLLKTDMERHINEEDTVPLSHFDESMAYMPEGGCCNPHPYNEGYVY
How it was run: as §1

[10] = molecular target: T6, ERF (Homo sapiens, UniProt P50548 1-548); conditions: protein: recombinant; tags: N-terminal GST; dsDNA, one strand shown
T6 sequence: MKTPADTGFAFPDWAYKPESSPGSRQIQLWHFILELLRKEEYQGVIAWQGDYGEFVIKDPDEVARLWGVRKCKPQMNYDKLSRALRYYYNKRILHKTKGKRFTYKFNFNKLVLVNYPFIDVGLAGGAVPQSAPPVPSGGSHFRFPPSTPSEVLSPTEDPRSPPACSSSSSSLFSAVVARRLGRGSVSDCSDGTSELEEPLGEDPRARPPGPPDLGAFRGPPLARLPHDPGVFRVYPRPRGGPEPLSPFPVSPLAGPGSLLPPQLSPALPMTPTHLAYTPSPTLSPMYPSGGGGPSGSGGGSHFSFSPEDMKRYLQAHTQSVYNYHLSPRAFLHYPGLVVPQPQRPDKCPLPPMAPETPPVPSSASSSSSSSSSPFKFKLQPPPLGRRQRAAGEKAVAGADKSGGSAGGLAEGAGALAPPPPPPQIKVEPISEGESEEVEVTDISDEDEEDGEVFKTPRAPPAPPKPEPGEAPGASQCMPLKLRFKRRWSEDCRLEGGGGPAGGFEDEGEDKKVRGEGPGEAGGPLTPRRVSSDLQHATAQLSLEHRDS
How it was run: as §1

[11] = molecular target: T7, ETV3L (Homo sapiens, UniProt Q6ZN32 1-361); conditions: protein: recombinant; tags: N-terminal GST; dsDNA, one strand shown
T7 sequence: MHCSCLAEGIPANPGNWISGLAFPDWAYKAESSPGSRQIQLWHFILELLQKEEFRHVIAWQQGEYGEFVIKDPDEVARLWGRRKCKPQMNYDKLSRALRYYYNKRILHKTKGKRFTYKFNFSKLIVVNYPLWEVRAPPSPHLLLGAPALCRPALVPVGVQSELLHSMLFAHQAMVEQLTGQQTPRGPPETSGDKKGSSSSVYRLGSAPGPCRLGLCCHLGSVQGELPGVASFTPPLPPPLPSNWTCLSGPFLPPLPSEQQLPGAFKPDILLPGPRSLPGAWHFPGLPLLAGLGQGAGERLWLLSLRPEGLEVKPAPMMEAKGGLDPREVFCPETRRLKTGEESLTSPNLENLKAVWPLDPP
How it was run: as §1

[12] = molecular target: T8, ETS2 (Homo sapiens, UniProt P15036 1-469); conditions: protein: recombinant; tags: N-terminal GST; dsDNA, one strand shown
T8 sequence: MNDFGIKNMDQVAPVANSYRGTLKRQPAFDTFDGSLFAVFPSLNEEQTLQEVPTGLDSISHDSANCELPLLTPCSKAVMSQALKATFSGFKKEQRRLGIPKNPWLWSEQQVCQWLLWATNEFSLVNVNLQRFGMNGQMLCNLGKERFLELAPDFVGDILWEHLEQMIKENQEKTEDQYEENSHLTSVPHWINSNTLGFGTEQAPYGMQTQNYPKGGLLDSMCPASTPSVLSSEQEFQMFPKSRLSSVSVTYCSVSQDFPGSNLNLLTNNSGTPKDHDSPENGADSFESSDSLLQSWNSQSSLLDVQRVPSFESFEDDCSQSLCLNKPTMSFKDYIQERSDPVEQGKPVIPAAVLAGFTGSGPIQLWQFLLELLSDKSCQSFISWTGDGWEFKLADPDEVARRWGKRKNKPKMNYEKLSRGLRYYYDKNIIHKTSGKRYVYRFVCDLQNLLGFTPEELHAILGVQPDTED
How it was run: as §1

[13] = molecular target: T9, SPDEF (Homo sapiens, UniProt O95238 1-335); conditions: protein: recombinant; tags: N-terminal GST; dsDNA, one strand shown
T9 sequence: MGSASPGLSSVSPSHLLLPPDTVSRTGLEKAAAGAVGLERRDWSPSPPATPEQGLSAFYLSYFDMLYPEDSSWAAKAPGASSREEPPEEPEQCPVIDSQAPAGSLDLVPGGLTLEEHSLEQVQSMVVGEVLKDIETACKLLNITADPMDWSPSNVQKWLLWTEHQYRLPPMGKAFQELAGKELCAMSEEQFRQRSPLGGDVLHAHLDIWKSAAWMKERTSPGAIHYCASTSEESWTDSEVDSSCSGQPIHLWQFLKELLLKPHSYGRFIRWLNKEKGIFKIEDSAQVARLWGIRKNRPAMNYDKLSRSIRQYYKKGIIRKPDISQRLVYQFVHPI
How it was run: as §1

[14] = molecular target: T10, ETV7 (Homo sapiens, UniProt Q9Y603 1-341); conditions: protein: recombinant; tags: N-terminal GST; dsDNA, one strand shown
T10 sequence: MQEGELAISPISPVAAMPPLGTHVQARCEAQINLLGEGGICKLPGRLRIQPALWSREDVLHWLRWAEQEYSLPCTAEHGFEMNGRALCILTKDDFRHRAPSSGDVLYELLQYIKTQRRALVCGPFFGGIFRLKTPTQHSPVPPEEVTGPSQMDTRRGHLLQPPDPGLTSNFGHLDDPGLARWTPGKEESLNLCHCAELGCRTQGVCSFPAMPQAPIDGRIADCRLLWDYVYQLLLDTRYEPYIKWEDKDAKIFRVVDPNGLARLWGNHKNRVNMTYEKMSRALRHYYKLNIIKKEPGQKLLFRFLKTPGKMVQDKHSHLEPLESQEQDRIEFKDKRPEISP
How it was run: as §1

[15] = molecular target: T11, ELF5 (Homo sapiens, UniProt Q9UKW6-2 1-255); conditions: protein: recombinant; tags: N-terminal GST; dsDNA, one strand shown
T11 sequence: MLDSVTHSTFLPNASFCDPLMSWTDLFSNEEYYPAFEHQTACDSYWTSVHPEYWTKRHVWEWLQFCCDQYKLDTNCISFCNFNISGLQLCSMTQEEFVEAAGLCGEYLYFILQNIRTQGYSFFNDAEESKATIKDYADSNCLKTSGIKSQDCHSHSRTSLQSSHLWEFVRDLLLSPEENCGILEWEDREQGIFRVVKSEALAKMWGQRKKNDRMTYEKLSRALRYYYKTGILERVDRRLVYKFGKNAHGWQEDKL
How it was run: as §1

[16] = molecular target: T12, ETV3 (Homo sapiens, UniProt P41162-2 1-143); conditions: protein: recombinant; tags: N-terminal GST; dsDNA, one strand shown
T12 sequence: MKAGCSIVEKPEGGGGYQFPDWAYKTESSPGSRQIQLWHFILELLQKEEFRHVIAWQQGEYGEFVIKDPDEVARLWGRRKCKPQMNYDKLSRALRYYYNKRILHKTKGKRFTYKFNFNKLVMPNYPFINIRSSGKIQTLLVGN
How it was run: as §1

[17] = molecular target: ETV6 (Homo sapiens, UniProt P41212 1-452); conditions: protein: recombinant; tags: N-terminal GST; dsDNA, one strand shown
Chain of ETV6 (P41212 whole entry): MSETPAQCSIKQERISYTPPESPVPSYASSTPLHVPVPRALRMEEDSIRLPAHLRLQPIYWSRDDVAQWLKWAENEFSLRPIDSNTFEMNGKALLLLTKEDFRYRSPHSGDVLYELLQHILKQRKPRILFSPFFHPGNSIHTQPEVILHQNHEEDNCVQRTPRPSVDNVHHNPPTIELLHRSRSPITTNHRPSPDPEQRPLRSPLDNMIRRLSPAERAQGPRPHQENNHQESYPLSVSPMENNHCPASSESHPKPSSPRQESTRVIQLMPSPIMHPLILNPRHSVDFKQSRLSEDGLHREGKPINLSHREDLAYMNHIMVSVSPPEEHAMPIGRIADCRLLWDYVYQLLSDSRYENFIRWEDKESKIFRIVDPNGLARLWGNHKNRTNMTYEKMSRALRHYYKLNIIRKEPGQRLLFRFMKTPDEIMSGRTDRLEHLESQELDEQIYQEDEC
How it was run: as §1

## TGCCGC
[1]
  binding signal: 1.27 fold enrichment (6-mer frequency, TF over GST control)
[2]
  binding signal: 1.23 fold enrichment (6-mer frequency, TF over GST control)
[3]
  binding signal: 1.03 fold enrichment (6-mer frequency, TF over GST control)
[4]
  binding signal: 1.15 fold enrichment (6-mer frequency, TF over GST control)
[5]
  binding signal: 1.35 fold enrichment (6-mer frequency, TF over GST control)
[6]
  binding signal: 1.23 fold enrichment (6-mer frequency, TF over GST control)
[7]
  binding signal: 1.06 fold enrichment (6-mer frequency, TF over GST control)
[8]
  binding signal: 1.07 fold enrichment (6-mer frequency, TF over GST control)
[9]
  binding signal: 1.3 fold enrichment (6-mer frequency, TF over GST control)
[10]
  binding signal: 1.32 fold enrichment (6-mer frequency, TF over GST control)
[11]
  binding signal: 1.22 fold enrichment (6-mer frequency, TF over GST control)
[12]
  binding signal: 1.33 fold enrichment (6-mer frequency, TF over GST control)
[13]
  binding signal: 1.15 fold enrichment (6-mer frequency, TF over GST control)
[14]
  binding signal: 1.22 fold enrichment (6-mer frequency, TF over GST control)
[15]
  binding signal: 1.22 fold enrichment (6-mer frequency, TF over GST control)
[16]
  binding signal: 1.36 fold enrichment (6-mer frequency, TF over GST control)
[17]
  binding signal: 1.27 fold enrichment (6-mer frequency, TF over GST control)
